# According to PubChem BioAssay AID686940 (The Scripps Research Institute Molecular Screening Center, 2013):
# Out of some 370,000 compounds screened, about 2,600 (0.7%) were called active. The entries come from a sample that favours actives as a whole. Values without a mark were called inactive.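 How the source made its calls: active means inhibition above a per-plate cutoff, mean inhibition of test wells between control levels plus 3 SD (cut at about 38% in these data); inactive means the rest.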
# Target: COUP transcription factor 2 (Homo sapiens) (UniProt P24468)
# Assay: COUP-TFII reporter suppression in human cells – cell-based, luciferase reporter, HEK293T, luminescence, primary screen (AID 686940);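 further: cells cotransfected with COUP-TFII expression vector driving the NGFI-A reporter; 0% = median of COUP-TF2 test wells and 100% = reporter-only cells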
# Details: HEK293T NGFI-A luciferase reporter, at 8.6 µM, active compounds read high
# Sequence of COUP transcription factor 2 (Homo sapiens) (P24468 whole entry, looked up): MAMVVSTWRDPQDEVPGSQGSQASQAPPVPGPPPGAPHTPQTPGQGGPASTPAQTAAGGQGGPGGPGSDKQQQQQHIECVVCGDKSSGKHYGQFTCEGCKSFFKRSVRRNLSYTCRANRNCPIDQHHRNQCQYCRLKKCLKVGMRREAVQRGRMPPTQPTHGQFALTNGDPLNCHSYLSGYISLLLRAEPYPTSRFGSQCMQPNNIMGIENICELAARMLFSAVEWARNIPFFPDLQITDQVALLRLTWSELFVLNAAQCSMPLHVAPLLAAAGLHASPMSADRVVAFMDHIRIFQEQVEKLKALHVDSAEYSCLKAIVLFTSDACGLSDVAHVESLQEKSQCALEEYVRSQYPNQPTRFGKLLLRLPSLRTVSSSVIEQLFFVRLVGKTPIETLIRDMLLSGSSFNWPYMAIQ
row,Structure (SMILES),inhibition
1,COC(=O)C1=C(c2ccc(-c3ccccc3)c(F)c2)C[C@@H]2CC[C@H]1N2C(=O)NCc1ccc(F)cc1,9.38%
2,O=C(NCC1=C(c2ccc3ccccc3c2)C[C@@H]2CC[C@H]1N2Cc1ccco1)c1cccs1,-9.66%
3,O=c1c2ccccc2nc(CBr)n1-c1ccc(Cl)cc1,6.6%
4,CC(=NC1CCN(Cc2ccccc2)CC1)c1c(O)n(C)c(=O)n(C)c1=O,-7.27%
5,CC1=CC(=Cc2sc3ccccc3[n+]2C)C=C(C)O1,71.6% (active)
6,C[C@]12CC[C@H](O)C[C@H]1CC[C@@H]1C2CC[C@]2(C)[C@@H](C3=CC(=O)OC3)[C@@H](O)C[C@]12O (stereo not given in full),44.1% (active)
7,CCC(C)(O)C(=O)OC1C(=O)OC2CC3C(C)=CC(=O)C(O)C3(C)C3C4(O)OCC23C1C(C)C4O (stereo not given),89.2% (active)
8,O=S(=O)(c1ccccc1)N1CCC2CCNC2C1 (stereo not given),12.5%
9,O=C(C1CC(=O)N(C2CCCC2)C1)N1CCC2(CC1)OCCO2 (stereo not given),-6.43%
10,c1ccc(C(CN2CCCCC2)c2ccccc2)cc1,5.82%
11,CCC(C)NC1(c2ccccc2)CCCCC1 (stereo not given),6.15%
12,CCCCCCCCCCCCn1ccc(=N)cc1,81.1% (active)
13,COc1ccc2c(c1)[C@@]13CCCCC1[C@@H](C2)NCC3 (stereo not given in full),-12.9%
14,Cc1ccc(P(=S)(c2ccc(C)o2)N2CCOCC2)o1,-6.39%
15,Brc1ccc2c(c1)CNCc1cnnn1-2,-8.52%
16,CC(C)Oc1cccc(C(=O)C2CCCN(C3CCOCC3)C2)c1 (stereo not given),-4.53%
17,CC(=C1C(=O)c2ccccc2C1=O)N1CCN(CCN=Cc2c(O)n(C)c(=O)n(C)c2=O)CC1,13.2%
18,NCCc1ccc(S(=O)(=O)F)cc1,18.9%
19,CCN(CC)C(=O)[C@@H]1C=C2c3cccc4[nH]c(Br)c(c34)C[C@H]2N(C)C1,14.9%
20,CCC/C(=N\O)c1c[nH]c2ccccc12,-11.3%
21,COC1C(O)C(C)OC(OC2CCC3(C=O)C(CCC4C3CCC3(C)C(C5=CC(=O)OC5)CCC43O)C2)C1O (stereo not given),78.5% (active)
22,Cc1cccc(NC(=O)OC2CN3CCC2CC3)c1 (stereo not given),-3.61%
23,Cc1cc(N2CCNC[C@@H]2C)ccc1N1CC[C@H](O)C1,14.6%
24,COc1cc(OC)cc(C(=O)NCCN2CCC3(CC2)C(=O)NCN3c2ccccc2)c1,0.55%
25,CCOc1ccc(-c2cc(C)[n+](CCN(CC)CC)c(-c3ccc(OCC)cc3)c2)cc1,65.8% (active)
26,COP(=O)(Sc1ccccc1)C(Cc1ccccc1)NC(=O)OCc1ccccc1 (stereo not given),-13.2%
27,Cc1ccccc1CCC[C@@H](CC1CCCCC1)CN(C)C(=O)Oc1ccccc1,0.63%
28,CO[C@H]([C@H](C)/C=C/N(C)C=O)[C@@H](C)C(=O)CC[C@H](C)[C@H](O)[C@H](C)[C@H]1OC(=O)/C=C/C(C)=C/[C@H](O)[C@H](OC)C[C@@H]2C=CC[C@@H](C[C@H](OC)[C@@]3(CO3)[C@@H](OC)C[C@@H](OC)[C@@H]1C)O2,-21.1%
29,Clc1ccc([C@@H]2CC3CCC2N3)cn1 (stereo not given in full),-1.27%
30,CS(=O)(=O)N1CCC2CCNC2C1 (stereo not given),8.62%
